Data published in the supplement of paper PMC8866396.
± gives the standard deviation of the averaged measurements.

What follows are molecules tested on IL-6-GFP PC-9 (assay: cell viability (CCK-8 OD) relative to DMSO control (fraction of control); higher = more viable cells). Settings: compound concentration: 10 uM; treatment time: 48 h.
How it was run: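 Each well's viability is its CCK-8 optical density divided by that of the vehicle control well. The cells, PC-9 and PC-9GR lung cancer lines overexpressing IL-6-GFP from a lentiviral construct, were seeded at 3000 cells/well in 96-well plates and exposed for 48 h to each compound of a purchased 510-compound library at a final 10 μM, in two independent replicates.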

Q: For `CC1Oc2cc(cnc2N)-c2c(nn(C)c2C#N)CN(C)C(=O)c2ccc(F)cc21` (stereo not drawn), which cell viability is on record?
A: 0.945 ± 0.12

Q: How did the cell viability turn out when `C=CC1CC1(NC(=O)C1CC(Oc2ncc(OC)c3ccc(Cl)cc23)CN1C(=O)C(NC(=O)OC(C)(C)C)C(C)(C)C)C(=O)NS(=O)(=O)C1CC1` (stereo not drawn) [Asunaprevir] was run?
A: 1.05 ± 0.46

Q: Which cell viability does the source give for `CN1CCN(C(c2ccccc2)c2ccccc2)CC1.Cl.Cl` [Cyclizine 2HCl] here?
A: 0.972 ± 0.038

Q: How did the cell viability turn out when `C#Cc1cccc(Nc2ncnc3cc(OCCOC)c(OCCOC)cc23)c1.Cl` [Erlotinib HCl (OSI-744)] was run?
A: 0.388 ± 0.33

Q: With `N#CC1(c2ccc(NC(=O)c3cccnc3NCc3ccncc3)cc2)CCCC1` [Apatinib] as the molecule, how does the cell viability read?
A: 1.177 ± 0.0032

Q: How did the cell viability turn out when `O=C(c1ccc(OCCN2CCCCC2)cc1)c1c(-c2ccc(O)cc2)sc2cc(O)ccc12` [Raloxifene] was run?
A: 1.08 ± 0.11

Q: With `Cc1ccc(NC(=O)c2ccc(CN3CCN(C)CC3)cc2)cc1Nc1nc(-c2cccnc2)cs1` [Masitinib (AB1010)] as the molecule, how does the cell viability read?
A: 0.366 ± 0.26

Q: How did the cell viability turn out when `CC(CN1c2ccccc2Sc2ccccc21)N(C)C.Cl` (stereo not drawn) [Promethazine HCl] was run?
A: 1.05 ± 0.051
